Test results: PubChem BioAssay (NCI)
This is part of a sample that, as a whole, favours compounds with a hit. Of some 83,000 tested, about 20% had one in any assay.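 Single-dose data. Exposure time 48 hours. Values below 10 considered active.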 Active and inactive are the calls of the source.

Experiments:
Assay in all cases: NCI-60 one-dose screen, 48 h (100 = growth as untreated, 0 = no growth, -100 = all killed)
Conditions in all cases: 10 µM unless noted
HCT-15 colon = tested on: HCT-15 colon
HT29 colon = tested on: HT29 colon
SNB-75 CNS = tested on: SNB-75 CNS
U251 CNS = tested on: U251 CNS
PC-3 prostate = tested on: PC-3 prostate
SK-MEL-5 melanoma = tested on: SK-MEL-5 melanoma
UACC-62 melanoma = tested on: UACC-62 melanoma
LOX IMVI melanoma = tested on: LOX IMVI melanoma
SK-MEL-28 melanoma = tested on: SK-MEL-28 melanoma
SK-MEL-2 melanoma = tested on: SK-MEL-2 melanoma
EKVX NSCLC = tested on: EKVX NSCLC
SN12C renal = tested on: SN12C renal
UO-31 renal = tested on: UO-31 renal
TK-10 renal = tested on: TK-10 renal
ACHN renal = tested on: ACHN renal
CAKI-1 renal = tested on: CAKI-1 renal
A498 renal = tested on: A498 renal
CCRF-CEM leukemia = tested on: CCRF-CEM leukemia
MOLT-4 leukemia = tested on: MOLT-4 leukemia

Measured: growth

CNC(=O)c1cc(Oc2ccc3c(c2)sc2nc(-c4ccc(NC(=O)[C@@H](NC(=O)OC)C(C)C)cc4)cn23)ccn1
active: SK-MEL-5 melanoma 5.33%
inactive: HCT-15 colon 73.2% | HT29 colon 72.1% | SNB-75 CNS 99.5% | U251 CNS 81.6% | PC-3 prostate 40.2% | UACC-62 melanoma 42.9% | LOX IMVI melanoma 67.2% | SK-MEL-28 melanoma 75.7% | SK-MEL-2 melanoma 59.6% | EKVX NSCLC 66.3% | SN12C renal 72.2% | UO-31 renal 52.5% | TK-10 renal 85.4% | ACHN renal 83.3% | CAKI-1 renal 77.1% | A498 renal 68.5% | CCRF-CEM leukemia 23.5% | MOLT-4 leukemia 23.8%

O=[N+]([O-])c1ccccc1Nc1ccc2ccccc2c1
inactive: HCT-15 colon 93.5% | HT29 colon 94.1% | SNB-75 CNS 62.9% | U251 CNS 92.7% | PC-3 prostate 92.3% | SK-MEL-5 melanoma 98.6% | UACC-62 melanoma 79.5% | LOX IMVI melanoma 92.5% | SK-MEL-28 melanoma 101% | SK-MEL-2 melanoma 104% | EKVX NSCLC 87.7% | SN12C renal 98.9% | UO-31 renal 59.4% | TK-10 renal 99.7% | ACHN renal 99.2% | CAKI-1 renal 78.3% | A498 renal 59.9%

CCN(CC)CCOc1ccc2ccc(=O)oc2c1
inactive: HCT-15 colon 104% | HT29 colon 102% | SNB-75 CNS 107% | U251 CNS 101% | PC-3 prostate 21.3% | SK-MEL-5 melanoma 102% | UACC-62 melanoma 94.8% | LOX IMVI melanoma 101% | SK-MEL-28 melanoma 99.6% | SK-MEL-2 melanoma 103% | EKVX NSCLC 105% | SN12C renal 100% | UO-31 renal 82.9% | TK-10 renal 97.7% | ACHN renal 97% | CAKI-1 renal 90.9% | A498 renal 98.5%
active: CCRF-CEM leukemia 3.66% | MOLT-4 leukemia 4.48%

CCOC(=O)c1cnn(CC(C)O)c1NC(=O)NCc1cccc(F)c1 (stereo not given)
inactive: HCT-15 colon 107% | HT29 colon 84.3% | SNB-75 CNS 104% | U251 CNS 97.4% | PC-3 prostate 73.3% | SK-MEL-5 melanoma 100% | UACC-62 melanoma 92.2% | LOX IMVI melanoma 97.1% | SK-MEL-28 melanoma 113% | SK-MEL-2 melanoma 85.6% | EKVX NSCLC 99.9% | SN12C renal 103% | UO-31 renal 91.7% | TK-10 renal 86.9% | ACHN renal 106% | CAKI-1 renal 97.3% | A498 renal 96.4% | MOLT-4 leukemia 81.4%
active: CCRF-CEM leukemia -2.06%

O=C(NN1C(=O)CSC1c1cccc([N+](=O)[O-])c1)c1ccc(NC(=O)c2ccccn2)cc1 (stereo not given)
inactive: HCT-15 colon 92.3% | HT29 colon 105% | SNB-75 CNS 98.9% | U251 CNS 106% | PC-3 prostate 107% | SK-MEL-5 melanoma 102% | UACC-62 melanoma 96% | LOX IMVI melanoma 94.9% | SK-MEL-28 melanoma 99.3% | SK-MEL-2 melanoma 102% | EKVX NSCLC 97.7% | SN12C renal 96.9% | UO-31 renal 94.5% | TK-10 renal 97% | ACHN renal 103% | CAKI-1 renal 98.7% | A498 renal 97.5% | CCRF-CEM leukemia 110%

Cc1ccc(OCCOCCOCCOCCOCCOc2ccc(C)n(O)c2=S)c(=S)n1O
active: SK-MEL-5 melanoma -32.3% | UACC-62 melanoma -13.9% | LOX IMVI melanoma 3.58% | SN12C renal 8.41% | UO-31 renal -26.1% | ACHN renal 8.16% | CAKI-1 renal 7.97% | CCRF-CEM leukemia 1.49% | MOLT-4 leukemia 2.29%
inactive: HCT-15 colon 29% | HT29 colon 25.7% | SNB-75 CNS 24.8% | U251 CNS 12.3% | PC-3 prostate 33.3% | SK-MEL-28 melanoma 33.2% | SK-MEL-2 melanoma 15.7% | EKVX NSCLC 13.1% | TK-10 renal 30.2% | A498 renal 20.4%

COc1ccc(C/C(C)=C(\c2ccc(O)cc2)c2ccc(OCCN3CCCCC3)cc2)cc1
inactive: HCT-15 colon 72.7% | HT29 colon 22.5% | SNB-75 CNS 77% | U251 CNS 72.6% | PC-3 prostate 67.4% | SK-MEL-5 melanoma 86.1% | UACC-62 melanoma 90.5% | LOX IMVI melanoma 84.4% | SK-MEL-28 melanoma 90.3% | SK-MEL-2 melanoma 114% | EKVX NSCLC 90.1% | SN12C renal 89.9% | UO-31 renal 56.6% | TK-10 renal 85.2% | ACHN renal 93.1% | CAKI-1 renal 104% | A498 renal 110% | CCRF-CEM leukemia 54.4% | MOLT-4 leukemia 38.4%

Cc1cc(N2CCN(CC(=O)Nc3ccc4c(ccn4Cc4ccccc4)c3)CC2)nc(N2CCOCC2)n1
inactive: HCT-15 colon 65.1% | HT29 colon 67.3% | SNB-75 CNS 88.7% | U251 CNS 70.8% | PC-3 prostate 57% | SK-MEL-5 melanoma 83.1% | UACC-62 melanoma 67.7% | LOX IMVI melanoma 88.2% | SK-MEL-28 melanoma 91.4% | SK-MEL-2 melanoma 93% | EKVX NSCLC 74.8% | SN12C renal 87% | UO-31 renal 49% | TK-10 renal 88.2% | ACHN renal 100% | CAKI-1 renal 88% | A498 renal 22.9%
active: CCRF-CEM leukemia 5.84%

C(=C(\C1=NCCN1)n1ccc2ccccc21)/c1ccccc1
inactive: HCT-15 colon 99.6% | HT29 colon 103% | SNB-75 CNS 80.7% | U251 CNS 94.6% | PC-3 prostate 95.5% | SK-MEL-5 melanoma 98.3% | UACC-62 melanoma 93.5% | LOX IMVI melanoma 93.3% | SK-MEL-28 melanoma 106% | SK-MEL-2 melanoma 106% | EKVX NSCLC 92.8% | SN12C renal 98.3% | UO-31 renal 62.4% | TK-10 renal 89.2% | ACHN renal 95.9% | CAKI-1 renal 80.7% | A498 renal 102% | CCRF-CEM leukemia 100% | MOLT-4 leukemia 97.8%

CCN1CCN(CCNc2nccc(-c3c(-c4ccc(F)c(O)c4)nc4occn34)n2)S1(=O)=O
inactive: HCT-15 colon 17.8% | HT29 colon 20.1% | SNB-75 CNS 83.5% | U251 CNS 45.7% | PC-3 prostate 13.7% | LOX IMVI melanoma 15.6% | SK-MEL-28 melanoma 42.2% | EKVX NSCLC 47.9% | SN12C renal 33.9% | TK-10 renal 44.9% | ACHN renal 16.5% | CAKI-1 renal 18.5% | A498 renal 49.1%
active: SK-MEL-5 melanoma -22.7% | UACC-62 melanoma -44.9% | SK-MEL-2 melanoma 1.39% | UO-31 renal 4.38% | CCRF-CEM leukemia 9.35% | MOLT-4 leukemia -9.69%

CCOC(=O)C#Cc1c(C(=O)OCC)nnn1[C@@H]1O[C@H](COC)[C@@H](OC)[C@H]1OC
active: HCT-15 colon -12.2% | ACHN renal -35.3% | CAKI-1 renal -91.2%
inactive: HT29 colon 24.9% | SNB-75 CNS 72.9% | U251 CNS 102% | PC-3 prostate 92.4% | SK-MEL-5 melanoma 98.3% | UACC-62 melanoma 93.8% | LOX IMVI melanoma 67% | SK-MEL-28 melanoma 96.3% | SK-MEL-2 melanoma 92% | EKVX NSCLC 107% | SN12C renal 82.5% | UO-31 renal 29.2% | TK-10 renal 11.1% | A498 renal 99.1% | CCRF-CEM leukemia 27.7% | MOLT-4 leukemia 58.6%
